Source: PubChem BioAssay (NCATS)
Records with an inconclusive call do not appear. Activity calls are given as the source filed them. Unless noted, calls come from the whole dose curve; as a rule, active = well fitted curve in the direction sought with a large enough effect; inconclusive = small, poorly fitted or top-dose-only effect, or another doubt; inactive = no such curve, though single readings can be large; an effect the other way counts as inactive or inconclusive.

How the values were obtained:
[1] = S16 Schwann cell viability assay (CellTiter-Glo assay) (AID 624031); conditions: S16 rat Schwann cells viability, 24 h; series mostly up to 57.5 µM;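 note: cellular ATP luminescence as a viability measure; plate controls were DMSO-treated cells for no effect and cell-free wells for full effect; nearly all actives have a fitted effect of over 70% in size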
Method in brief: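 Untransfected S16 rat Schwann cells; compound 24 h, 37 °C/5% CO2; CellTiter-Glo ATP luminescence. % activity vs no-cell wells and DMSO controls (0%); concentration-effect curves classed by r2, response magnitude, activity.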

[2] = S16 Schwann cell PMP22 intronic element firefly luciferase assay (AID 624032); conditions: S16 rat Schwann cells, PMP22 element FLuc, 24 h; series mostly up to 57.5 µM;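 note: plate controls were DMSO for no effect and PTC124 positive control mean for full effect; nearly all actives have a fitted effect of over 30% in size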
Method in brief: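 Luciferase reporter of PMP22 intronic-element expression in stably transfected S16 rat Schwann cells, read by ONE-Glo luminescence after 24 h compound exposure at 37 C. Activity scaled between DMSO (0%) and positive-control PTC124; concentration-effect curves quality-classified.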

[3] = S16 Schwann cell PMP22 intronic element beta-lactamase assay (AID 624044; calls by dose curve;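 note: 0% = DMSO and -100% = potassium clavulanate positive control; nearly all actives have a fitted effect of over 15% in size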); conditions: S16 rat Schwann cells, PMP22 element beta-lactamase FRET, 24 h; series mostly up to 38.3 µM
Method in brief: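 Beta-lactamase reporter under a PMP22 intronic regulatory element in stable S16 rat Schwann cells; 24 h compound exposure. 460 nm blue signal normalized between DMSO (0%) and potassium clavulanate, with 535 nm FRET tracking viability; curves classed by r2 and response.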

[4] = qHTS assay for small molecule activators of the nuclear factor-kappa B (NF-kB) signaling pathway (AID 651749; active = well fitted activation curve with a large enough effect in the signal ratio; the % refers to the signal ratio; note: % of control where 0% means no effect); conditions: NF-kB-bla ME-180 cells, beta-lactamase FRET ratio, 16 h; stronger effect = higher value
Method in brief: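 FRET-based beta-lactamase detection in ME-180 cells reports NF-kB response-element-driven transcription following overnight (16 hr) compound treatment.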

[5] = qHTS assay for small molecule disruptors of the mitochondrial membrane potential - 1 hr assay (AID 651754; calls by dose curve; note: % is set by controls: 0 for no effect and ±100 for the full control effect; nearly all actives have a fitted effect of over 35% in size); conditions: series mostly up to 92.2 µM
Method in brief: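 In this qHTS format, a 1 hr compound treatment of HepG2 cells precedes Mito-MPS staining, and membrane potential is judged from aggregate (red) against monomer (green) fluorescence intensity.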

[6] = qHTS assay for small molecule disruptors of the mitochondrial membrane potential - 5 hr assay (AID 651755; calls by dose curve; note: % is set by controls: 0 for no effect and ±100 for the full control effect; nearly all actives have a fitted effect of over 40% in size); conditions: JC-1-type ratio dye; series mostly up to 92.2 µM
Method in brief: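 Membrane-potential dye readout: red aggregate (540 ex/590 em) versus green monomer (490 ex/535 em) fluorescence after 30 min dye loading, following 5 hr compound exposure at 37C of overnight-plated HepG2 cells.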

[7] = biological target: Tumor necrosis factor (Homo sapiens) (UniProt P01375); test: qHTS assay to identify small molecules that stimulate Tumor Necrosis Factor-alpha (TNF-alpha) secretion (AID 651757; active = well fitted curve in the direction sought with a large enough effect in the signal ratio; the % refers to the signal ratio; note: 0% is about no effect); conditions: Human cells, HTRF 665/615 ratio; series mostly up to 92.2 µM
Method in brief: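 Using 3000 THP-1 cells per well, compounds and controls were applied for 17 hrs at 37 C. Detection followed with two labeled anti-TNF-alpha antibodies (cryptate donor, XL665 acceptor) for 3 hr at room temperature, measured by TR-FRET.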

[8] = qHTS assay for environmental chemicals that activate the Aryl hydrocarbon Receptor (AhR) signaling pathway (AID 651777); conditions: 1A2-DRE human hepatoma cells, luciferase, 24 h; activation: stronger effect = higher value; note: % of control where 0% means no effect; nearly all actives have a fitted effect of over 15% in size
Method in brief: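 Luminescence read-out: One-Glo added for 30 min at RT after 24 hr compound treatment (37 C, 5% CO2) of human hepatoma cells expressing a DRE/CYP1A2 promoter–luciferase reporter; increased signal indicates AhR activation.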

[9] = biological target: Peroxisome proliferator-activated receptor alpha (Homo sapiens) (UniProt Q07869); test: qHTS assay for small molecule agonists of the peroxisome proliferator-activated receptor alpha (PPARalpha) signaling pathway (AID 651778); conditions: PathHunter PPARalpha complementation, chemiluminescence, 6 h; max response: stronger effect = higher value; note: % of control where 0% means no effect
Method in brief: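 Chemiluminescence from complemented enzyme reported PPARalpha activation in cells after 6 hr of compound treatment at 37 C. The detection reagent was incubated for 60 min at room temperature, and compounds were scored as agonists.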

[10] = qHTS assay for small molecule agonists of the antioxidant response element (ARE) signaling pathway measured by Nrf2-dependant transcriptional activity - cell viability counter screen (AID 720653; active = well fitted curve in the direction sought with a large enough effect in the repeat runs; an effect the other way counts as inactive or inconclusive; note: % is set by controls: 0 for no effect and ±100 for the full control effect); conditions: ARE-bla HepG2 viability, CellTiter-Glo ATP luminescence, 16 h; max response: stronger effect = lower value
Method in brief: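 Cytotoxicity counter screen: intracellular ATP quantified by CellTiter-Glo luminescence in the same ARE-bla HepG2 plates, after 16 h compound exposure and a 2 h beta-lactamase substrate step.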

[11] = qHTS assay for cell viability of HEK293 cells (AID 743288); conditions: ATP luminescence (CellTiter-Glo), 18 h; max response: stronger effect = lower value; note: potency is the fitted concentration of half-maximal effect; nearly all actives have a fitted effect of over 50% in size
Method in brief: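 Viable-cell counts were inferred from luciferase-based ATP content in HEK293 cells seeded at 2,000/well, pre-incubated ≥5 h, then dosed with DMSO-solubilised compounds for 18 h at 37 C.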

[12] = test system: 7G8; test: qHTS profiling for inhibitors of Plasmodium falciparum proliferation (AID 504749); note: nearly all actives have a fitted effect of over 60% in size; note: potency is the fitted concentration of half-maximal effect; conditions: P. falciparum in erythrocytes, SYBR Green DNA, 72 h; series mostly up to 28.7 µM
Method in brief: (§1)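 In a 72 h erythrocytic culture (37 C, humidified, 5% CO2) at 2.5% hematocrit and 0.3% starting parasitemia, compounds were tested; SYBR Green I in detergent lysis buffer stained parasite DNA overnight.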

[13] = test system: AA1029; test: as above; conditions: P. falciparum in erythrocytes, SYBR Green DNA, 72 h; series mostly up to 28.7 µM
Method in brief: as §1

[14] = test system: ATS95; test: as above; conditions: P. falciparum in erythrocytes, SYBR Green DNA, 72 h; series mostly up to 28.7 µM
Method in brief: as §1

[15] = test system: C2A; test: as above; conditions: P. falciparum in erythrocytes, SYBR Green DNA, 72 h; series mostly up to 28.7 µM
Method in brief: as §1

[16] = test system: CP185; test: as above; conditions: P. falciparum in erythrocytes, SYBR Green DNA, 72 h; series mostly up to 28.7 µM
Method in brief: as §1

[17] = test system: CP191; test: as above; conditions: P. falciparum in erythrocytes, SYBR Green DNA, 72 h; series mostly up to 28.7 µM
Method in brief: as §1

[18] = test system: CP192; test: as above; conditions: P. falciparum in erythrocytes, SYBR Green DNA, 72 h; series mostly up to 28.7 µM
Method in brief: as §1

[19] = test system: CP194; test: as above; conditions: P. falciparum in erythrocytes, SYBR Green DNA, 72 h; series mostly up to 28.7 µM
Method in brief: as §1

[20] = test system: CP201; test: as above; conditions: P. falciparum in erythrocytes, SYBR Green DNA, 72 h; series mostly up to 28.7 µM
Method in brief: as §1

[21] = test system: CP203; test: as above; conditions: P. falciparum in erythrocytes, SYBR Green DNA, 72 h; series mostly up to 28.7 µM
Method in brief: as §1

[22] = test system: CP211; test: as above; conditions: P. falciparum in erythrocytes, SYBR Green DNA, 72 h; series mostly up to 28.7 µM
Method in brief: as §1

[23] = test system: CP215; test: as above; conditions: P. falciparum in erythrocytes, SYBR Green DNA, 72 h; series mostly up to 28.7 µM
Method in brief: as §1

[24] = test system: CP238; test: as above; conditions: P. falciparum in erythrocytes, SYBR Green DNA, 72 h; series mostly up to 28.7 µM
Method in brief: as §1

[25] = test system: CP252; test: as above; conditions: P. falciparum in erythrocytes, SYBR Green DNA, 72 h; series mostly up to 28.7 µM
Method in brief: as §1

[26] = test system: CP256; test: as above; conditions: P. falciparum in erythrocytes, SYBR Green DNA, 72 h; series mostly up to 28.7 µM
Method in brief: as §1

[27] = test system: CP262; test: as above; conditions: P. falciparum in erythrocytes, SYBR Green DNA, 72 h; series mostly up to 28.7 µM
Method in brief: as §1

[28] = test system: CP266; test: as above; conditions: P. falciparum in erythrocytes, SYBR Green DNA, 72 h; series mostly up to 28.7 µM
Method in brief: as §1

[29] = test system: CP268; test: as above; conditions: P. falciparum in erythrocytes, SYBR Green DNA, 72 h; series mostly up to 28.7 µM
Method in brief: as §1

[30] = test system: CP269; test: as above; conditions: P. falciparum in erythrocytes, SYBR Green DNA, 72 h; series mostly up to 28.7 µM
Method in brief: as §1

[31] = test system: CP291; test: as above; conditions: P. falciparum in erythrocytes, SYBR Green DNA, 72 h; series mostly up to 28.7 µM
Method in brief: as §1

[32] = test system: CP297; test: as above; conditions: P. falciparum in erythrocytes, SYBR Green DNA, 72 h; series mostly up to 28.7 µM
Method in brief: as §1

[33] = test system: CP305; test: as above; conditions: P. falciparum in erythrocytes, SYBR Green DNA, 72 h; series mostly up to 28.7 µM
Method in brief: as §1

[34] = test system: CP315; test: as above; conditions: P. falciparum in erythrocytes, SYBR Green DNA, 72 h; series mostly up to 28.7 µM
Method in brief: as §1

[35] = test system: CP325; test: as above; conditions: P. falciparum in erythrocytes, SYBR Green DNA, 72 h; series mostly up to 28.7 µM
Method in brief: as §1

[36] = test system: CP329; test: as above; conditions: P. falciparum in erythrocytes, SYBR Green DNA, 72 h; series mostly up to 28.7 µM
Method in brief: as §1

[37] = test system: CP335; test: as above; conditions: P. falciparum in erythrocytes, SYBR Green DNA, 72 h; series mostly up to 28.7 µM
Method in brief: as §1

[38] = test system: DFO2036; test: as above; conditions: P. falciparum in erythrocytes, SYBR Green DNA, 72 h; series mostly up to 28.7 µM
Method in brief: as §1

[39] = test system: DIV17; test: as above; conditions: P. falciparum in erythrocytes, SYBR Green DNA, 72 h; series mostly up to 28.7 µM
Method in brief: as §1

[40] = test system: DIV30; test: as above; conditions: P. falciparum in erythrocytes, SYBR Green DNA, 72 h; series mostly up to 28.7 µM
Method in brief: as §1

[41] = test system: Dd2; test: as above; conditions: P. falciparum in erythrocytes, SYBR Green DNA, 72 h; series mostly up to 28.7 µM
Method in brief: as §1

[42] = test system: FAB9; test: as above; conditions: P. falciparum in erythrocytes, SYBR Green DNA, 72 h; series mostly up to 28.7 µM
Method in brief: as §1

[43] = test system: GB4; test: as above; conditions: P. falciparum in erythrocytes, SYBR Green DNA, 72 h; series mostly up to 28.7 µM
Method in brief: as §1

[44] = test system: ICS; test: as above; conditions: P. falciparum in erythrocytes, SYBR Green DNA, 72 h; series mostly up to 28.7 µM
Method in brief: as §1

[45] = test system: JCK; test: as above; conditions: P. falciparum in erythrocytes, SYBR Green DNA, 72 h; series mostly up to 28.7 µM
Method in brief: as §1

[46] = test system: P94_40; test: as above; conditions: P. falciparum in erythrocytes, SYBR Green DNA, 72 h; series mostly up to 28.7 µM
Method in brief: as §1

[47] = test system: PC26; test: as above; conditions: P. falciparum in erythrocytes, SYBR Green DNA, 72 h; series mostly up to 28.7 µM
Method in brief: as §1

[48] = test system: PC49; test: as above; conditions: P. falciparum in erythrocytes, SYBR Green DNA, 72 h; series mostly up to 28.7 µM
Method in brief: as §1

[49] = test system: TAB113; test: as above; conditions: P. falciparum in erythrocytes, SYBR Green DNA, 72 h; series mostly up to 28.7 µM
Method in brief: as §1

[50] = biological target: Nuclear receptor subfamily 1 group I member 2 (Rattus norvegicus) (UniProt Q9R1A7); test: qHTS assay for small molecule activators of the rat pregnane X receptor (rPXR) signaling pathway (AID 651751; call rule not given here; note: 0% is about no effect); conditions: rPXR reporter cells, luciferase (One-Glo), 24 h
Nuclear receptor subfamily 1 group I member 2 (Rattus norvegicus), sequence (Q9R1A7 whole entry, looked up): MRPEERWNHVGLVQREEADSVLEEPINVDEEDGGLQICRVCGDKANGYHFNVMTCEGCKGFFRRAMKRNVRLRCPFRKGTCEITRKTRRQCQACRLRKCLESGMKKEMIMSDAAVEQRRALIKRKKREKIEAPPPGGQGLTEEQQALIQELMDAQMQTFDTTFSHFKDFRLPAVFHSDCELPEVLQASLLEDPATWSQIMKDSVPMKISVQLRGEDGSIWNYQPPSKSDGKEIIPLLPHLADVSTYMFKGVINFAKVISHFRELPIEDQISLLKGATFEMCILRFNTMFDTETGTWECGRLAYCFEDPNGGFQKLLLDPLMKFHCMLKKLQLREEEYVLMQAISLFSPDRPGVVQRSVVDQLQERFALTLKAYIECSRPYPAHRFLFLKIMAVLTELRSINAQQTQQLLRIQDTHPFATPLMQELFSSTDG

Tumor necrosis factor (Homo sapiens), sequence (P01375 whole entry, looked up): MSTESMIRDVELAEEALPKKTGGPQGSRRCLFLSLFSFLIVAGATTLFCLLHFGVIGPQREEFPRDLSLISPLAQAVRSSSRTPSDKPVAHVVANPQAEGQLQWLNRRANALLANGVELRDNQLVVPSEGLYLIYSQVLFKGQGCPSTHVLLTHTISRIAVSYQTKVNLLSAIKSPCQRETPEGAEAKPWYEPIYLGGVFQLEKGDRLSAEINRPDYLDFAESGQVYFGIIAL
Peroxisome proliferator-activated receptor alpha (Homo sapiens), sequence (Q07869 whole entry, looked up): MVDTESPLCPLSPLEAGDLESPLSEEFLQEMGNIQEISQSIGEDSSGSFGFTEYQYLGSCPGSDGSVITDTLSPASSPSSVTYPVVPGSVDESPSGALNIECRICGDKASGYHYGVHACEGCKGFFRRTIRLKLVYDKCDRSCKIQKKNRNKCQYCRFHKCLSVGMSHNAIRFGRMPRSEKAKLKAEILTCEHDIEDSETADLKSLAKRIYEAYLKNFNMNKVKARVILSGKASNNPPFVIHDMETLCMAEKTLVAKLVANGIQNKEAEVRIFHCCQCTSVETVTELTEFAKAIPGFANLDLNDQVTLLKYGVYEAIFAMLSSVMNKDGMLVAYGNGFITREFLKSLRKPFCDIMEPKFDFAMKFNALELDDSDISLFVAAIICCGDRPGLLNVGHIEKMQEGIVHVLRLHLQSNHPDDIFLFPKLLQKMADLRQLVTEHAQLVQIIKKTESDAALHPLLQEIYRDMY

C=C1CC[C@H](O)C/C1=C/C=C1\CCC[C@]2(C)[C@@H]([C@H](C)CCCC(C)C)CC[C@@H]12
active: Potency [11] 44.7 µM | Potency [12] 11.2 µM | Potency [41] 12.6 µM | Potency [44] 10 µM
inactive: Potency [1] | Potency [2] | outcome [3] | activation [4] 1.86% | Potency [5] | Potency [6] | Potency [7] | activation [8] 5.81% | max response [9] -0.403% | max response [10] -9.05% | Potency [13] | Potency [14] | Potency [15] | Potency [16] | Potency [17] | Potency [18] | Potency [19] | Potency [20] | Potency [21] | Potency [22] | Potency [23] | Potency [24] | Potency [25] | Potency [26] | Potency [27] | Potency [28] | Potency [29] | Potency [30] | Potency [31] | Potency [32] | Potency [33] | Potency [34] | Potency [35] | Potency [36] | Potency [37] | Potency [38] | Potency [39] | Potency [40] | Potency [42] | Potency [43] | Potency [45] | Potency [46] | Potency [47] | Potency [48] | Potency [49] | max response [50] 7.46%
